Screening data (PubChem)
This excerpt belongs to a sample that is enriched for hits.
TTR transcr act: TTR transcription activation, primary screen; SH-SY5Y TTR promoter Gaussia luciferase, luminescence; 100% = recombinant luciferase protein wells; 92,000 tested, 1.3% active; activation, % at 16.7 µM;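 active = activation above the mean of all tested compounds plus 3 SD, cut at about 9.5% in these data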;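 note: cells exposed to compounds for one day before reading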
TTR inh HuH7: HuH7 TTR transcription inhibition, counter-screen. shares compounds with TTR transcr act. HuH7 TTR promoter-Gaussia luciferase reporter, luminescence. inhibition, % at 16.7 µM. 1,100 tested, 4% active. AID 1117279;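 active = average inhibition above the solvent-only control wells' mean plus 3 SD, cut at about 15% in these data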;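 note: inhibitors lower well luminescence so higher value means more inhibition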
TTR up confirm: confirmation of human transthyretin transcription activators. SHSY5Y TTR promoter Gaussia luciferase, luminescence; 100% = purified Lucia enzyme wells, no cells. shares compounds with TTR transcr act. 1,100 tested, under 10 active. activation, % at 16.7 µM;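 active = mean activation above a set limit taken from the earlier primary screen, cut at about 11% in these data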
Large screens that a line does not name were inactive (follow-up assays come after a bar, where shown).

CCn1c(COc2cccc(C)c2)nnc1SCC(=O)N1CCCC1	none
CC(=O)C1CCC2C3CCC4=CC(=O)C=CC4(C)C3CCC12C (stereo not given)	none
CN(CCc1ccccc1)C(=O)c1cccc(NC(=O)Cc2cccc(NC(=O)C3CCN(C(=O)C4CCCC4)CC3)c2)c1	none
COc1ccc(CCc2cc(OC)cc(=O)o2)cc1	none
O=C(NC1CCCCCC1)c1cccc(S(=O)(=O)N2CCOCC2)c1	none
C=CC[C@]1(O)C(=O)N(c2ccccc2)c2ccccc21	none
CCOC(=O)COc1ccc2c3c(c(=O)oc2c1C)CCC3	none
COc1ccc(NC(=O)CCNC(=O)c2ccccc2)cc1S(N)(=O)=O	TTR transcr act 31 | TTR inh HuH7 inactive | TTR up confirm inactive
CC(=O)C1C(C)CC2C3CCC4CC(=O)CCC4(C)C3CCC21C (stereo not given)	none
CCC(c1nnc(SCC(=O)Nc2ccc(S(N)(=O)=O)cc2)n1Cc1ccccc1)N(C)C (stereo not given)	none
CCC(c1nc2ccccc2[nH]1)N(C(=O)Cc1cc(OC)cc(OC)c1)c1ccc(N2CCOCC2)cc1 (stereo not given)	none
Cc1cc(NC(=O)C(C)SCC(=O)OC(C)C(=O)Nc2ccc(F)cc2Cl)no1 (stereo not given)	TTR transcr act 12 | TTR inh HuH7 inactive | TTR up confirm inactive
Cc1ccc(NC(=O)CCn2ccc([N+](=O)[O-])n2)nc1	TTR transcr act 29.5 | TTR inh HuH7 inactive | TTR up confirm inactive
CC(C)CNC(=O)OCc1cn(Cc2cccc(F)c2F)nn1	none
COc1ccc(CCN=C(N)NS(=O)(=O)c2cccs2)cc1OC	none
Cc1ccc(S(=O)(=O)NCC2CN(S(=O)(=O)c3ccc(C)cc3)c3ccccc3C(=O)N2c2ccc(F)cc2)cc1 (stereo not given)	none
O=S(=O)(NCCc1csc(-c2cccnc2)n1)c1cccc(F)c1	none
CCCCNC(=O)C[C@H]1C[C@@]2(C(=O)OCC)CCCC3=C2N(CCC3)C1=O	none
CCC(CC)n1c(C)cc(=O)n1C(CC)CC	none
CCCCNC(=O)C[C@@H]1C(=O)N(CCc2ccc(Cl)cc2)C2=CCCCC[C@]21C(=O)OC	none
c1ccc(C2CCC3(CC2)CCC3NCc2cccs2)cc1 (stereo not given)	none
COC(=O)[C@]12C[C@H](CC(=O)N3CCN(C(=O)C4CC4)CC3)C(=O)N(CCC3=CCCCC3)C1=C[C@H](C1CCCC1)O[C@@H]2C	none
Brc1ccc(-c2csc(N3CCNCC3)n2)cc1	none
Cc1ccc(C(=O)Nc2cc3c(oc2=O)CCCC3=O)cc1	TTR transcr act 28 | TTR inh HuH7 inactive | TTR up confirm inactive
COCCn1c(C(C)C)nc2ccccc21	none
CCc1ccccc1NC(=O)C1CCCN(c2ncccn2)C1 (stereo not given)	TTR transcr act 12 | TTR inh HuH7 inactive | TTR up confirm inactive
C[C@H]1[C@@H](OC(=O)Nc2ccc(C(F)(F)F)cc2)CC[C@@]23CCCN2C(=O)CCC[C@@H]13	none
CCOC(=O)Cn1c(=O)sc2ccccc21	TTR transcr act 17.3 | TTR inh HuH7 inactive | TTR up confirm inactive
COc1cccc(NC(=O)CN(C)C(=O)c2ccc(NS(=O)(=O)c3ccc(F)cc3)cc2)c1	none
O=c1c2ccccc2sc2nc(C3CCCCC3)n(Cc3ccco3)c(=O)c12	TTR transcr act 17 | TTR inh HuH7 inactive | TTR up confirm inactive
COc1ccc(CCN=C(N)NS(=O)(=O)c2ccc(C)c(C)c2)cc1OC	none
CCOC(=O)C(=O)Nc1ccccc1C(=O)OCC	none
COC1=C(Nc2ccc(OC)cc2)C(=O)C(OC)=C(Nc2ccc(OC)cc2)C1=O	none
COCCN=C1S/C(=C\c2cc(C)n(-c3ccc(F)cc3F)c2C)C(=O)N1C	none
C[C@H]1CN([C@@H](C)CO)C(=O)Cc2cc(NC(=O)Nc3ccccc3)ccc2O[C@H]1CN(C)Cc1ccccc1	none
Cc1c(C2(O)CCCCC2)[nH]c2ccc(C(F)(F)F)cc12	none
COCCN(C(=O)c1ccc(N(C)S(=O)(=O)c2ccc(C)cc2)cc1)c1c(N)n(CC(C)C)c(=O)[nH]c1=O	TTR transcr act 9.8 | TTR inh HuH7 inactive | TTR up confirm inactive
C=CC[C@@H](CC(=O)N[C@@H](CO)Cc1ccccc1)C(=O)N[C@H](C)COC(=O)[C@@H](CC=C)Cc1ccc(F)cc1	none
O=C(O)CSCC(=O)NCc1ccc(Cl)cc1	none
NC(=NCCc1ccc(Cl)cc1)NS(=O)(=O)c1ccccc1	none
Cc1onc(C(=O)N2CCN(C(c3ccccc3)c3ccccc3)CC2)c1Br	none
COC(=O)[C@]12C[C@H](CC(=O)NCc3ccccc3)C(=O)N(CCc3ccc(OC)c(OC)c3)C1=C[C@H](C(C)C)O[C@@H]2C1CC1	none
Cc1ccc(NC(=O)N2CCCC2C(=O)NCc2ccc3c(c2)OCO3)cc1 (stereo not given)	none
CCOC(=O)Nc1sc(NS(=O)(=O)c2ccccc2)nc1C	TTR transcr act 10.5 | TTR inh HuH7 inactive | TTR up confirm inactive
COc1ccc(N2CCN(C(=O)CCCSc3nc4ccccc4[nH]3)CC2)cc1	none
Cc1ccc(S(=O)(=O)NC[C@H]2CN(S(=O)(=O)c3ccc(C)cc3)[C@@H](Cc3ccccc3)CO2)cc1	none
CC(CC(=O)NCc1ccccc1)C1CCCO1 (stereo not given)	none
O=C(Nc1ccc(Cl)cc1)NN1CCCCCC1	TTR transcr act 17 | TTR inh HuH7 inactive | TTR up confirm inactive
N#Cc1ccc(NC(=O)NN2CCCCCC2)cc1	none
CN(CCc1ccccc1)C(=O)c1cccc(NC(=O)Cc2cccc(NC(=O)C3CCN(C(=O)c4ccccc4)CC3)c2)c1	TTR transcr act 9.9 | TTR inh HuH7 inactive | TTR up confirm inactive
Cc1ccc(S(=O)(=O)NCC2Cc3ccccc3N2S(=O)(=O)c2ccc(C)cc2)cc1 (stereo not given)	none
Cc1ccccc1NC(=O)C1CC(=O)N(Cc2ccccc2)C1 (stereo not given)	none
Cc1cc(Cl)cc(C)c1OCCNCc1ccccc1	none
CC(C)(C)S(=O)N1C[C@H]2CC(=O)C(CCO)=C2[C@@H]1CCO (stereo not given in full)	none
COC(=O)C1=C(C(=O)OC)[C@@]2([C@H](Cc3ccc(C)cc3)Nc3ccccc3)C=C[C@@H]1O2	none
Cc1ccccc1Nc1nc2ccccc2n1C(C)C	none
COc1cc(O)c(C(CC(=O)N2CCC(C)CC2)c2ccc3c(c2)OCO3)c(OC)c1 (stereo not given)	none
CC(C)(C)OC(=O)NCCc1ccccc1/C=C/S(=O)(=O)NC1CCCC1	none
COc1ccc2oc(=O)c(-c3nnc(N)s3)cc2c1	TTR transcr act 10 | TTR inh HuH7 inactive | TTR up confirm inactive
CCn1nc(C)c(CN2CCCC(C(=O)c3cccc(OC(C)C)c3)C2)c1C (stereo not given)	none
COC(=O)[C@]12C[C@H](CC(=O)NCC34CC5CC(CC(C5)C3)C4)C(=O)N(Cc3cccc4ccccc34)C1=C[C@H](COCc1ccccc1)O[C@@H]2C	none
CN(C)S(=O)(=O)c1ccc(-c2csc(N/N=C/c3ccc(O)cc3)n2)cc1	none
CCc1ccc(CCNC(=O)OC2CC3CC2[C@H]2CCCCN2[C@H]3Cc2ccccc2)cc1 (stereo not given in full)	none
CCC[C@H]1[C@@H](OC(=O)NCc2ccccc2)CC[C@@]23CCCN2C(=O)CCC[C@@H]13	none
O=C(Nc1ccc(S(=O)(=O)Nc2ncccn2)cc1)c1ccc(Cl)c([N+](=O)[O-])c1	none
Cc1cc(C)nc(SCC(=O)N/N=C/C=C/c2ccccc2)n1	TTR transcr act 14 | TTR inh HuH7 inactive | TTR up confirm inactive
